From PubChem BioAssay (NCI) come the findings set out here.

Where “and” joins values, the source holds several entries; their conditions need not be identical. Equal entries are not always repeated. This is part of a sample that, as a whole, favours compounds with a hit. Of some 83,000 tested, about 20% had one in any assay.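 Testing used 96-well plates and a 48-hour single-concentration exposure. Example: -40 means 40% of the starting cells died.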 Calls of active or inactive are those of the source. Rule for the calls: active = growth percent below 10; inactive = the rest.

For the assay, the system named is HCT-116 colon. Briefly: NCI-60 one-dose screen, 48 h (100 = growth as untreated, 0 = no growth, -100 = all killed). As to conditions: 10 µM unless noted.
Take `O=C(CSc1nnc(-c2ccc(-c3nc4ccc(Cl)cc4[nH]3)cc2)o1)Nc1ccc(Cl)cc1`: the growth is 5.5% (active).

Take `COc1ccc(-n2c(NC(=O)N3CCN(C)CC3)c(C#N)c3ccccc32)cc1`: the growth was 48% (inactive).

As for `N#Cc1c(NC(=O)N2CCOCC2)n(-c2ccc(OC(F)(F)F)cc2)c2cc(F)ccc12`, the growth was 80.5% (inactive).

`COc1ccc(-c2nc3ccccc3n2CC(=O)N=Nc2c(O)[nH]c3ccc(Br)cc23)cc1`: the growth was 51.9% (inactive).

As to `O=C1Nc2ccccc2/C1=C/C(=O)c1cc2ccccc2oc1=O`, the growth is 66% (inactive).

In the case of `COc1sc(/C=N/NC(=O)c2[nH]c3ccc(Br)cc3c2-c2ccccc2)cc1Br`, the growth is -5.78% (active).

On to `CSc1ccc(OCc2nc3ccccc3n2-c2cccc(NS(C)(=O)=O)c2)cc1`, for which the growth is 101% (inactive) and 70.6% (inactive).

For the molecule `O=C(NNC(=O)c1ccc(OCc2nc3ccc(Cl)cc3[nH]2)cc1)Nc1ccc(Cl)c(Cl)c1`, the growth is 26.1% (inactive).

As for `COc1cc(C2CC(c3ccc(F)cc3)=Nc3c(N)nc(N)nc3N2)ccc1Oc1nc(Nc2ccc(F)cc2)nc(N(C)C)n1` (stereo not drawn), the growth is 6.9% (active).

Turning to `NC1(c2ccc(-c3ccc4ncnc(NCc5ccccc5)c4c3)cn2)COC1`, the growth was 109% (inactive) and 116% (inactive).

As to `C#CCN(C)CCCOc1ccc(N(CC)C(=O)c2cc(C(C)C)c(O)cc2O)cc1Cl`, the growth was -3.98% (active).

Turning to `C#CCCCNCCNc1ccnc2cc(Cl)ccc12`, the growth was 49.5% (inactive).

With `COc1cc(CNC(=O)C[C@H](C)CCC=C(C)C)ccc1OCc1cn(-c2ccccc2F)nn1`, the growth was 60.2% (inactive).
